HSF-1 act: HSF-1 activators, primary screen, NIH3T3-HGL cells, MG132 stress, luminescence, single point. NIH3T3-HGL HSF-1 luciferase reporter, 8 h; 100% = twice DMSO control signal. activation, % at 9 µM. 300,000 compounds, 1.7% hits. AID 504408, 2011;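 active = mean replicate activation of at least 50% with a set share of replicates each reaching 50%; inconclusive = only one of those two conditions met; inactive = mean below 50% and too few replicates reaching it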;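 also: 0% = median of the neutral control wells and 100% = twice that signal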
esBAF inh: Bmi1 luciferase reporter increase in mESCs, primary screen, esBAF inhibitor project, mouse ES cells, Bmi1 luciferase knock-in, single point | 24 h; 100% = twice the neutral-well signal | reporter increase, % at 12.5 µM | 350,000 compounds, 2% hits; in the data active = activation above about 40%; inconclusive = no clear call, values can overlap the other calls;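 also: 0% = median of the plate's neutral control wells and 100% = double that signal; a rise in the Bmi1 reporter signal indicates esBAF inhibition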
MITF act: activators of MITF-driven TRPM1 promoter reporter, primary screen, cell-based, SK-MEL-5, luciferase, single point; SK-MEL-5 TRPM1-promoter luciferase, 24 h; % of positive control, neutral wells = 0; AID 588334, 2011; 300,000 compounds, 0.75% hits; activation, % at 12.5 µM;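 active = mean activation of at least 80% with every replicate also reaching 80%; inconclusive = mean reaches 80% but some replicate falls short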;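 also: 0% = neutral control wells and 100% = parthenolide positive control wells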
HSF1 inh: HSF1 inhibitors in luciferase reporter cells, primary screen, cell-based, NIH3T3, luminescence. NIH3T3-HGL HSE-luciferase, MG132-induced, luminescence 8 h; active compounds read low. activity change, negative = inhibition, % at 7.5 µM (by protocol). 300,000 compounds, 0.77% hits;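 active = more than half of replicate wells show activity change below -50%, luminescence cut by over half; inconclusive = some wells, but at most half, below -50%; inactive = no replicate well below -50%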;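 also: luciferase reports HSF-1 transcriptional activity via heat shock element; 0% = median of DMSO wells and -100% = zero luminescence signal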
Wnt bcat act: Wnt/beta-catenin pathway activators, primary screen, cell-based, plate reader, single point; Wnt/beta-catenin reporter cell assay, activator; activation, % at 9.35 µM; 300,000 compounds, 1.2% hits; AID 743398, 2014; in the data active = activation above about 30%, passing the limit was not always enough; inconclusive = no clear call, values can overlap the other calls;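 also: 0% = neutral control wells and 100% = positive control wells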
* marks the source's active call; other numbers are inactive results; ? = inconclusive; . = no result given. Compounds with a hit are over-represented: about 3.8% of the library has one in this group of screens.

SMILES | HSF-1 act | esBAF inh | MITF act | HSF1 inh | Wnt bcat act
O=c1oc2c(O)cccc2cc1-c1nc2ccccc2[nH]1 | 42 | 0 | 45 | 10 | 36*
C[C@@H]1CN([C@H](C)CO)S(=O)(=O)c2ccc(C3=CCCCC3)cc2O[C@@H]1CN(C)Cc1ccncc1 | . | 0 | . | . | .
N#C/C(=C\c1c[nH]c2ccccc12)C(=O)NC1CC1 | 46 | 71* | . | 12 | 8
COc1ccccc1-c1nc(S(=O)(=O)c2ccccc2)c(N2CCCCC2)o1 | 52* | 2 | 1 | 50 | 1
CC(C)N1C(=O)CC(Nc2ccc(N3CCOCC3)cc2)C1=O (configuration not stated) | 2 | 29 | . | -10 | -2
COc1ccc(Cc2nnc(SCC(=O)Nc3ccc(N4CCOCC4)cc3)o2)cc1 | 61* | -7 | 5 | 13 | -4
C[C@H]1CCCCO[C@@H](CN(C)C(=O)C2CCCCC2)[C@@H](C)CN([C@@H](C)CO)C(=O)c2cc(NS(=O)(=O)c3cn(C)cn3)ccc2O1 | . | 2 | . | . | .
Cc1ccc(-n2nc3ccc(N)cc3n2)cc1 | 12 | . | -4 | 0 | .
O=C(NCC[C@@H]1CC[C@H](NC(=O)C2CCC2)[C@@H](CO)O1)c1cnccn1 | . | -4 | . | . | .
c1csc(-c2nc3c4ccccc4c4ccccc4c3[nH]2)c1 | 32 | -5 | . | 7 | -2
COC(=O)N(C)C[C@H]1OCc2ccccc2-c2ccccc2C(=O)N([C@@H](C)CO)C[C@@H]1C | . | -7 | . | . | .
CCN(CC)C(NC(=O)Cc1ccccc1)C(Cl)(Cl)Cl (configuration not stated) | 3 | -4 | 8 | -4 | 40*
COc1cc(OC)c(OC)cc1/C=N/NC(=S)NCCN1CCOCC1 | -1 | . | -17 | -4 | 0
O=C(O)c1ccc(-c2ccccc2Cl)o1 | 13 | -3 | 8 | -1 | .
Cc1ccccc1S(=O)(=O)N[C@H]1CC[C@@H](CCn2cc(Cc3ccccc3)nn2)O[C@@H]1CO | . | 1 | . | . | .
Cc1ccc(S(=O)(=O)N/N=c2\oc3ccccc3cc2C(=O)Nc2cccc(C)c2)cc1 | 58* | . | . | 37 | .
C[C@@H]1CN([C@H](C)CO)C(=O)c2cc(NC(=O)CCN3CCOCC3)ccc2O[C@@H]1CN(C)Cc1ccncc1 | . | 4 | . | . | .
O=C(C[C@@H]1CC[C@H]2[C@@H](COC[C@H](O)CN2Cc2nccs2)O1)NCc1ccccc1 | . | 1 | . | . | .
CSc1nc(N)nc(SCC(=O)c2ccc(C)cc2)c1C#N | 32 | 61* | 54 | 12 | .
CC1CCCN(C(=O)CSc2nnc(-c3cccs3)o2)C1 (configuration not stated) | 44 | 15 | 89* | 17 | 13
Cc1ccc2c(c1)COc1c3ccc(C(=O)NCC4CC4)cc3nn1-2 | 24 | 94* | 78 | 21 | 18
CCC(=O)Nc1ccc2c(c1)OC[C@H](C)N(C(=O)NC(C)C)C[C@@H](C)[C@H](OC)CN(C)C2=O | . | -1 | . | . | .
CCOc1cc(/C=N/NC(=O)CN(CCc2ccccc2)S(=O)(=O)c2ccc(NC(C)=O)cc2)ccc1O | -90 | . | -3 | -89* | -10
CCc1ccc2[nH]c(C(=O)Nc3ccc(Br)c(C)n3)cc2c1 | 12 | 44* | 66 | 11 | 16
CCOC(=O)C1CCN(C(=O)c2cc(COc3ccc(F)cc3F)on2)CC1 | 43 | . | 111* | 22 | 17
SMILES | HSF-1 act | esBAF inh | MITF act | HSF1 inh | Wnt bcat act
CN(C)C(=O)c1ccc(-c2cc(C(F)(F)F)nn2C)s1 | 29 | . | . | 15 | 33*
C=C(C)c1sc(-c2ccccc2)nc1C | -17 | . | . | -2 | -3
O=C(CSc1ccccn1)Nc1ccc2c(c1)CCC2 | 16 | 77* | 110* | 28 | .
COc1ccc2nc(-c3ccccc3)[nH]c2c1 | 19 | 4 | . | 4 | 75*
CCOC(=O)c1sc(NC(=O)/C=C/c2ccc(F)cc2)nc1C | -17 | -4 | 3 | -5 | -3
CC(C)(C)c1ccc2c(c1)C(=O)c1ccccc1C2=O | 4 | -6 | -6 | -3 | ?
C[C@@H]1CN([C@@H](C)CO)C(=O)Cc2cc(NC(=O)Nc3cccc4ccccc34)ccc2O[C@@H]1CN(C)Cc1ccncc1 | . | -3 | . | . | .
O=C1Nc2ccccc2S/C1=C/NCc1ccccc1Cl | 13 | . | 15 | -4 | .
